The subject of this experiment is PRMT1 (protein arginine N-methyltransferase 1). The experiment in a line: PRMT1 binders on small-molecule microarrays, primary screen, biochemical, small-molecule microarray, 635 nm fluorescence (AID 1088).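 Note: binding of Prmt1 protein to compounds spotted on small-molecule microarray slides.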 The following applies: small-molecule microarray binding, higher = more signal.
`C=CCC(OC(C)=O)[C@@H]1[C@@H](N(Cc2cccc3ccccc23)C(=O)c2ccc(-c3ccccc3)cc2)c2cc(OCCCO)ccc2N1C(=O)Cc1ccc2ccccc2c1` (some centres undefined) showed a composite z-score of 0.157.
With `O=C(NC1CC1)[C@@H]1c2ccccc2C(=O)N(Cc2ccc(OC(F)(F)F)cc2)[C@H]1c1ccc(CO)cc1` the figure was 0.696; with `O=C(NC1CC1)[C@@H]1c2ccccc2C(=O)N(CC23CC4CC(CC(C4)C2)C3)[C@H]1c1ccc(CO)cc1`, 1.53; with `CC(=O)NCCCC[C@@H]1NC(=O)[C@H]2C[C@@H](C(=O)NCCCCCCNC(=O)CS)[C@@H](c3cccc(OCCO)c3)N2C1=O`, 1.56.
In turn, `O=C1O[C@@H](c2ccccc2)[C@@H](c2ccccc2)N2[C@@H](c3ccc(OCCO)cc3)[C@]3(C(=O)Nc4ccc(C#CC5(O)CCCCCC5)cc43)[C@@H](C(=O)O)[C@H]12` displayed a composite z-score of 1.35.
Regarding `COC(=O)[C@@]1(Cc2ccccc2)[C@H]2c3cc(C(=O)N(C)C)n(Cc4ccc(C(F)(F)F)nc4)c3C[C@H]2CN1C(=O)c1ccccc1`, the composite z-score was 0.644.
With `CN1C(=O)C2C(C1=O)C1C=C(c3ccc(CO)cc3)C2C(C2CC2)N1C` (centres undefined) the figure was -0.346; with `O=C1C=C(c2ccccc2)C(=O)C2=C1CC([C@H]1Oc3ccccc3S(=O)(=O)N3CCC[C@@H]13)=CC2`, 0.345.
As for `C=C(COC)C(=O)CC[C@@H](OC(C)=O)c1ccccc1OCCO`, the figure is 1.34; as for `COCCOC(=O)N1C(=O)[C@@]2(c3cc(C#CCCO)ccc31)[C@H](c1ccccc1OCCO)N1[C@H](c3ccccc3)[C@H](c3ccccc3)OC(=O)[C@H]1[C@@H]2C(N)=O`, 1.55.
With `CCCCCCc1nc(Cc2cc(OC)c(OC)c(OC)c2)cc2c1[Si](C(C)C)(C(C)C)O[C@H]2c1ccccc1` the figure was 0.811.
The molecule `COC(=O)[C@]1(CCC(=O)OC(C)(C)C)N=C(c2ccc(OCCCO)cc2)O[C@@H]1c1ccccc1N=[N+]=[N-]` gave a composite z-score of 1.42.
With `C[C@@H]1ON(c2ccc(I)cc2)[C@H](c2cccc(NC(=O)OCC3c4ccccc4-c4ccccc43)c2)[C@H]1C(=O)N1C(=O)OC[C@H]1Cc1ccccc1`, the composite z-score worked out at 0.908.
In the case of `CC1CC/C=C\[C@H]2OC34C=CCN(C(C)(C)C)C(=O)[C@H]3N(CCCO)C(=O)[C@@H]4C2C(=O)O1` (some centres undefined), the composite z-score is -0.672.
In the case of `COc1ccc([Si](C)(C)[C@H]2[C@H](CC(=O)N3Cc4ccccc4C[C@H]3CO)O[C@@]3(C(=O)N(c4ccccc4)c4ccccc43)[C@@H]2C)cc1`, the composite z-score is 1.53.
Regarding `CCCNC(=O)[C@@]1(Sc2ccc(C)cc2)CC(=O)N(Cc2ccccc2Cl)[C@@H]1c1ccc(CO)cc1I`, the composite z-score was 0.16.
With `N#Cc1ccc(-c2cccc(=O)o2)cc1` the figure was 1; with `CCCCC(O)C1C=CC2C(=O)N(c3ccccc3)C(=O)C2N1Nc1ccccc1` (centres undefined), 0.24; with `CC(C)=CCCC=C(C)C(O)C1C=CC2C(=O)N(c3ccccc3)C(=O)C2N1Nc1ccc(C#N)cc1` (centres undefined), 1.38.
As to `COCCOC(=O)N1C(=O)[C@@]2(c3cc(C#CC4(O)CCCCCC4)ccc31)[C@H](c1ccc(O)cc1)N1[C@H](c3ccccc3)[C@H](c3ccccc3)OC(=O)[C@H]1[C@@H]2C(=O)N1CCCCCCC1`, the composite z-score was found to be 1.55.
As for `COCCOC(=O)N1C(=O)[C@@]2(c3cc(C#Cc4ccc(OC)cc4)ccc31)[C@H](c1ccc(OCCO)cc1)N1[C@H](c3ccccc3)[C@H](c3ccccc3)OC(=O)[C@H]1[C@@H]2C(=O)NC[C@H](O)c1ccccc1`, the figure is 1.5; as for `O=C(N1CCOCC1)[C@@]1(Cc2ccccc2)COC(c2ccc(OCCCO)cc2)=N1`, 0.88; as for `COC(=O)c1cccc([C@H]2OC(=CC(=O)OC(C)C)C[C@@H](c3cccc(C(=O)OC)c3)O2)c1`, 1.55.
With `CN1C(=O)[C@@H]2[C@@H](CC(COc3ccccc3)=C3[C@@H](CCc4ccccc4)OB(O)C[C@@H]32)C1=O` the figure was 0.359; with `C=C(COC)C(=O)CC[C@@H](OC(=O)c1ccccc1-c1ccccc1C(=O)O)c1ccc(OCCO)cc1`, 1.39.
In turn, `C=C(CCCC)C(=O)CC[C@H](OC(=O)c1ccccc1-c1ccccc1C(=O)O)c1ccc(OCCO)cc1` yielded a composite z-score of 0.636.
As for `C[N+](C)(C)CCCC[C@@H]1NC(=O)[C@H]2C[C@@H](C(=O)NCCCCCNC(=O)CS)[C@@H](c3cccc(OCCO)c3)N2C1=O`, the figure is -0.248; as for `CC(C)NC(=O)[C@@]1(c2ccc([N+](=O)[O-])cc2)CC(=O)N(CC23CC4CC(CC(C4)C2)C3)[C@@H]1c1ccc(CO)cc1`, 1.54; as for `CC(=O)OCC1C2CC[C@H]3C(OCc4ccc(F)cc4C(F)(F)F)OC[C@]4(C)[C@H]3C2=C(CN4C(=O)OC(C)(C)C)[C@H](C)C1COC(C)=O` (some centres undefined), -0.025.

The values are drawn from PubChem BioAssay.
